Data published in PubChem BioAssay AID1159580 (chemical genetic matrix, 2015).
Out of some 5,500 compounds screened, about 2,000 (36%) were called active. Roughly 18% stayed inconclusive and do not appear here. No stated cut-off is given here; in the data, active means normalized growth mostly below about 0.91 (no sharp cut-off); inconclusive means no clear call, values can overlap the other calls; inactive means mostly above about 0.92. This is one part of the list.

Test: chemical genetic growth profiling, strain panel (AID 1159580);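 further: tested at 20 µM; growth read once vehicle control cultures reached saturation at 30 °C; 1 = growth at the plate median or of vehicle wells; lower values mean less growth of the strain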
Conditions: growth OD

Measured: normalized growth

COc1cc([C@@H]2c3cc4c(cc3[C@H](O)[C@H]3COC(=O)[C@H]23)OCO4)cc(OC)c1OC
inactive: S. cerevisiae deletion strains, locus YJR075W, strain HOC1, hits give low values 1.03 | S. cerevisiae deletion strains, locus YKL009W, strain mrt4, hits give low values 1.04 | S. cerevisiae deletion strains, locus YKL068W, hits give low values 1.01 | S. cerevisiae deletion strains, locus YKL085W, strain MDH1 (second series), hits give low values 1.01 | S. cerevisiae deletion strains, locus YKL085W, strain MDH1, hits give low values 1.01 | S. cerevisiae deletion strains, locus YKL160W, strain elf1, hits give low values 1 | S. cerevisiae deletion strains, locus YKL190W, strain CNB1, hits give low values 1.01 | S. cerevisiae deletion strains, locus YKR001C, strain vps1, hits give low values 1.01 | S. cerevisiae deletion strains, locus YKR026C, strain gcn3, hits give low values 1.01 | S. cerevisiae deletion strains, locus YKR091W, strain srl3, hits give low values 1.01 | S. cerevisiae deletion strains, locus YLL001W, strain dnm1, hits give low values 0.984 | S. cerevisiae deletion strains, locus YLL026W, hits give low values 1 | S. cerevisiae deletion strains, locus YLL041C, strain sdh2, hits give low values 1.01 | S. cerevisiae deletion strains, locus YLR027C, strain aat2, hits give low values 1.01 | S. cerevisiae deletion strains, locus YLR039C, strain RIC1, hits give low values 1.02 | S. cerevisiae deletion strains, locus YLR058C, strain SHM2, hits give low values 1.01 | S. cerevisiae deletion strains, locus YLR102C, strain apc9, hits give low values 1.01 | S. cerevisiae deletion strains, locus YLR113W, strain HOG1, hits give low values 0.924 | S. cerevisiae deletion strains, locus YLR221C, strain rsa3, hits give low values 1.02 | S. cerevisiae deletion strains, locus YLR258W, strain gsy2, hits give low values 1.02 | S. cerevisiae deletion strains, locus YLR262C, strain YPT6 (second series), hits give low values 1.01 | S. cerevisiae deletion strains, locus YLR262C, strain YPT6, hits give low values 1.05 | S. cerevisiae deletion strains, locus YLR268W, strain sec22, hits give low values 1.06 | S. cerevisiae deletion strains, locus YLR320W, strain mms22, hits give low values 1.05 | S. cerevisiae deletion strains, locus YLR330W, strain CHS5, hits give low values 1.01 | S. cerevisiae deletion strains, locus YLR342W, strain FKS1 (second series), hits give low values 1.02 | S. cerevisiae deletion strains, locus YLR342W, strain FKS1, hits give low values 1.02 | S. cerevisiae deletion strains, locus YLR357W, strain rsc2, hits give low values 1.05 | S. cerevisiae deletion strains, locus YLR370C, strain arc18, hits give low values 1.02 | S. cerevisiae deletion strains, locus YLR371W, strain rom2, hits give low values 1.02 | S. cerevisiae deletion strains, locus YLR384C, strain iki3, hits give low values 0.998 | S. cerevisiae deletion strains, locus YLR418C, strain cdc73, hits give low values 1.02 | S. cerevisiae deletion strains, locus YML016C, strain PPZ1, hits give low values 1.01 | S. cerevisiae deletion strains, locus YML032C, strain rad52, hits give low values 1.05 | S. cerevisiae deletion strains, locus YML120C, strain ndi1, hits give low values 1.02 | S. cerevisiae deletion strains, locus YML124C, strain tub3, hits give low values 1 | S. cerevisiae deletion strains, locus YMR058W, strain fet3, hits give low values 1.02 | S. cerevisiae deletion strains, locus YMR078C, strain ctf18, hits give low values 1.02 | S. cerevisiae deletion strains, locus YMR125W, strain sto1, hits give low values 1.01 | S. cerevisiae deletion strains, locus YMR129W, hits give low values 1.01 | S. cerevisiae deletion strains, locus YMR205C, strain PFK2, hits give low values 1.03 | S. cerevisiae deletion strains, locus YMR223W, strain ubp8, hits give low values 0.985 | S. cerevisiae deletion strains, locus YMR231W, strain pep5, hits give low values 1.01 | S. cerevisiae deletion strains, locus YMR263W, strain SAP30, hits give low values 1.02 | S. cerevisiae deletion strains, locus YMR307W, strain GAS1, hits give low values 0.994 | S. cerevisiae deletion strains, locus YNL067W, strain RPL9B, hits give low values 1.03 | S. cerevisiae deletion strains, locus YNL071W, strain lat1, hits give low values 1.01 | S. cerevisiae deletion strains, locus YNL128W, strain TEP1, hits give low values 1.02 | S. cerevisiae deletion strains, locus YNL153C, strain GIM3, hits give low values 1.03 | S. cerevisiae deletion strains, locus YNL183C, strain NPR1, hits give low values 0.926 | S. cerevisiae deletion strains, locus YNL209W, strain ssb2, hits give low values 1.02 | S. cerevisiae deletion strains, locus YNL233W, strain BNI4, hits give low values 1.03 | S. cerevisiae deletion strains, locus YNL248C, strain rpa49, hits give low values 1.01 | S. cerevisiae deletion strains, locus YNL250W, strain rad50, hits give low values 1.01 | S. cerevisiae deletion strains, locus YNL271C, strain bni1, hits give low values 1.01 | S. cerevisiae deletion strains, locus YNL298W, strain CLA4, hits give low values 1.01 | S. cerevisiae deletion strains, locus YNL307C, strain MCK1, hits give low values 1 | S. cerevisiae deletion strains, locus YNL322C, strain KRE1 (second series), hits give low values 1.01 | S. cerevisiae deletion strains, locus YNL322C, strain KRE1, hits give low values 1.01 | S. cerevisiae deletion strains, locus YNR049C, strain mso1, hits give low values 1 | S. cerevisiae deletion strains, locus YNR052C, strain pop2, hits give low values 1.01 | S. cerevisiae deletion strains, locus YOL006C, strain TOP1, hits give low values 1.07 | S. cerevisiae deletion strains, locus YOL012C, strain htz1 0.833 | S. cerevisiae deletion strains, locus YOL147C, strain pex11, hits give low values 1 | S. cerevisiae deletion strains, locus YOR001W, strain rrp6, hits give low values 1.01 | S. cerevisiae deletion strains, locus YOR061W, strain CKA2, hits give low values 1.01 | S. cerevisiae deletion strains, locus YOR069W, strain VPS5, hits give low values 1.01 | S. cerevisiae deletion strains, locus YOR070C, strain gyp1, hits give low values 1.02 | S. cerevisiae deletion strains, locus YOR080W, strain dia2, hits give low values 1.01 | S. cerevisiae deletion strains, locus YOR083W, strain WHI5, hits give low values 1.01 | S. cerevisiae deletion strains, locus YOR106W, strain vam3, hits give low values 1.02 | S. cerevisiae deletion strains, locus YOR136W, strain idh2, hits give low values 1 | S. cerevisiae deletion strains, locus YOR144C, strain elg1, hits give low values 1.01 | S. cerevisiae deletion strains, locus YOR184W, strain ser1, hits give low values 1.02 | S. cerevisiae deletion strains, locus YOR231W, strain MKK1, hits give low values 0.947 | S. cerevisiae deletion strains, locus YOR265W, strain rbl2, hits give low values 1.01 | S. cerevisiae deletion strains, locus YOR270C, strain vph1, hits give low values 0.996 | S. cerevisiae deletion strains, locus YOR290C, strain snf2, hits give low values 0.98 | S. cerevisiae deletion strains, locus YOR316C, strain cot1, hits give low values 1.01 | S. cerevisiae deletion strains, locus YPL051W, strain arl3, hits give low values 1.01 | S. cerevisiae deletion strains, locus YPL055C, strain LGE1, hits give low values 1.04 | S. cerevisiae deletion strains, locus YPL078C, strain atp4, hits give low values 0.997 | S. cerevisiae deletion strains, locus YPL106C, strain sse1, hits give low values 1.03 | S. cerevisiae deletion strains, locus YPL240C, strain hsp82, hits give low values 1.02 | S. cerevisiae deletion strains, locus YPL241C, strain CIN2, hits give low values 1.01 | S. cerevisiae deletion strains, locus YPL256C, strain CLN2, hits give low values 0.942 | S. cerevisiae deletion strains, locus YPR119W, strain clb2, hits give low values 1.01 | S. cerevisiae deletion strains, locus YPR141C, strain kar3, hits give low values 1.01 | S. cerevisiae deletion strains, locus YPR163C, strain tif3, hits give low values 1.02 | S. cerevisiae deletion strains, locus YPR167C, strain met16, hits give low values 1.01 | S. cerevisiae deletion strains, strain wtn01, hits give low values 1.03 | S. cerevisiae strains, strain wild type, hits give low values 1.01
